# Screens as filed in PubChem BioAssay.
# PERK inhibitor: inhibitors of human PERK kinase; inhibition, % at 5.6 µM; Q9NZJ5; CHO PERK-DD fusion, SEAP luminescence translation reporter; 220,000 compounds, 0.17% hits;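 active = inhibition above the mean inhibition of all tested compounds plus 3 SD, set separately per screening campaign, cut at about 2.9% in these data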;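 also: PERK kinase domain activated by AP20187 dimerizer at 100 nM; 0% = DMSO with dimerizer and 100% = rapamycin at 8.4 µM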
# PfM18AAP inh: blocks P. falciparum M18 aspartyl aminopeptidase; recombinant PfM18AAP, H-Glu-NHMec fluorogenic cleavage; AID 1822; 290,000 compounds, 1.2% hits; inhibition, % at 7.35 µM;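 active = inhibition above the campaign mean inhibition over all tested compounds plus 3 SD, cut at about 28% in these data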;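 also: 0% = plate median of test compound wells and 100% = 2 mM ZnCl2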
# eIF4E-4G inh: eIF4E/eIF4G interaction inhibition in translation initiation. P63073+Q04637. TR-FRET eIF4E-eIF4GI(517-606) binding, 2 h. inhibition, % at 21.7 µM. 220,000 compounds, 0.37% hits;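 active = inhibition above about 30%, limit read from the data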;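 also: 0% = full FRET control wells and 100% = background wells lacking eIF4GI fragment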
# PABP1 MLLE inh: blocks PAM2 peptide binding to the PABP1 MLLE domain | P11940 | GST-MLLE / FITC-PAM2 fluorescence polarization | inhibition, % at 20 µM | 360,000 compounds, 0.36% hits; in the data active = inhibition above about 35%, passing the limit was not always enough;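 also: plate controls were DMSO wells with GST-MLLE for no effect and wells lacking GST-MLLE protein for full effect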
# eIF4H inh: inhibitors of RNA binding by human eIF4H | AID 2012 | Q15056 | 290,000 compounds, 0.94% hits | inhibition, % at 35 µM | eIF4H fluorescence polarization binding assay;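 also: calls also rest on retests at 20 µM and on dose response follow-up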
# PABP polyA inh: PABP-poly(A) binding inhibition | AID 2014 | inhibition, % at 35 µM | PABP-poly(A) RNA binding, fluorescence polarization | 290,000 compounds, 1% hits | P11940;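 also: calls also rest on retests at 20 µM and on dose response follow-up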
# Numbers without * were called inactive; ? = inconclusive; . = no result given. Rows were chosen to be rich in hits. Some 2.4% of all compounds tested hit in one or more screens of this group. Unless noted, no rule for the calls is given here.
SMILES,PERK inhibitor,PfM18AAP inh,eIF4E-4G inh,PABP1 MLLE inh,eIF4H inh,PABP polyA inh
CC(C)(C)c1cc(-c2csc(Nc3ccccc3)[n+]2Cc2ccc(C(=O)O)cc2)cc(C(C)(C)C)c1O,0,-4,11,-10,52*,5.2*
O=C(O)c1cccc(-c2ccc(/C=c3/sc4nc5ccccc5n4c3=O)o2)c1,0,9,39*,-134,60,48
CCN(C(=O)COc1ncnc2ccc(Br)cc12)C1CCS(=O)(=O)C1 (centres undefined),1,1,0,-2,6,-2
COCCNC(=O)CSc1nc2ccccc2c(=O)n1-c1cccc(OC)c1,0,-3,-2,-2,-7,12
O=C(Cc1cccc2ccccc12)NC(NC(=S)Nc1ccccc1Cl)C(Cl)(Cl)Cl (centres undefined),1,-2,3,46*,-7,-10
COc1cccc(-c2nc(=S)c3c(o2)CCCC3)c1,1,-12,0,45*,-2,-9
CCn1c(SCC(=O)Nc2ccc(C(=O)OC)cc2)nc2cccnc21,-1,-6,7,-4,-12,-1
COc1ccc(S(=O)(=O)NCc2ccc3c(c2)cc(C)n3C)cc1,1,6,3,49*,64*,74*
Cc1ccc(CN2CCC(n3nccc3NC(=O)c3ccccc3C)CC2)o1,.,14,.,14,-12,-2
O=C(O)c1ccc2c(c1)[C@@H]1C=CC[C@@H]1[C@H](c1ccccn1)N2,1,18,.,42*,.,.
N#CCCN(Cc1cccnc1)C(=S)NC(=O)c1ccco1,0,6,-3,14,7,67*
Cc1ccc(S(=O)(=O)NNc2ccccc2)cc1,0,-11,-6,26,1,-3
CC(=O)Nc1nc(=O)c2ccccc2s1,0,30*,2,28,8,15
CCn1c(=O)c(-c2cc(=O)[nH][nH]2)c(O)c2ccccc21,1,31*,0,5,5,9
Brc1cnc2nc[nH]c2c1,1,0,-1,-3,-3,6
CN1CCN(C2=CC(=O)OC23CCCCC3)CC1,1,-4,84*,1,-1,-7
O=C1CN(C(=O)c2cccs2)c2ccccc2N1,0,1,47*,-8,1,-11
Clc1cccc(C2Nc3cccc4cccc(c34)N2)c1,.,32*,.,9,53*,40*
CC(C)C1=C2CCCCC2NC(=O)N1 (centres undefined),1,-15,-9,62*,0,19
CC(=O)c1ccc(/C=C/c2nc3ccccc3n2C)o1,1,-5,-7,5,20,19
COc1cccc(CC2(CO)CCCN(Cc3ccc4c(c3)OCCO4)C2)c1 (centres undefined),0,-8,1,0,6,7
Cc1cc(=O)n2[nH]cc(C(=O)O)c2n1,0,29*,-3,-3,0,29
O=C(NC1=NCCS1)c1ccccc1Cl,.,2,.,9,7,6
CCN1C(c2ccccc2)=C(c2ccccc2)S/C1=C\C=C1/SC(=S)N(C)C1=O,0,-2,.,-57,.,.
COC(=O)c1cc(=O)nc2sc(-c3ccccc3)nn12,-1,-1,2,1,-1,-6
SMILES,PERK inhibitor,PfM18AAP inh,eIF4E-4G inh,PABP1 MLLE inh,eIF4H inh,PABP polyA inh
O=C(Nc1ccc2c(c1)OCO2)N1CCN(c2ncc(C(F)(F)F)cc2Cl)CC1,0,12,-7,-3,-6,-3
CCOC(=O)c1cc(NC(=O)Nc2ccc(Br)cc2)c(C)nc1C,0,-6,0,-3,-4,-1
COc1ccccc1CC(=O)Nc1ccc(-c2noc(COc3ccc(Cl)c(C)c3)n2)cc1,0,-13,2,3,-2,-8
CCOC(=O)C1CCCN(c2oc(-c3ccc(OC)cc3)nc2C#N)C1 (centres undefined),0,-14,19,4,1,-3
CCNC(=S)N/N=C(\C)c1ccc(N2CCOCC2)cc1,0,29*,-39,12,1,6
Cc1c2cnn(CC(=O)Nc3c(F)c(F)cc(F)c3F)c(=O)c2c(C)n1Cc1ccccc1F,0,-7,32*,-11,95*,9.6*
